# Source: PubChem (The Scripps Research Institute Molecular Screening Center)
# An excerpt weighted towards active compounds, which were near 3.4% of everything screened.
# MITF inh: inhibitors of human MITF | O75030 | AlphaScreen MITF homodimerization, bead proximity signal | inhibition, % at 2.6 µM | actives 0.91% (n = 650,000); in the data active = inhibition above about 50%;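 also: 0% = vehicle wells with protein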
# GPR151 ag: activators of human GPR151. Q8TDV0. PathHunter beta-arrestin GPR151 cells, luminescence. activation, % at 11.2 µM. actives 1% (n = 650,000); in the data active = activation above about 4.9%;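 also: 0% = median of compound wells and 100% = cells with positive control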
# Target sequence (Q8TDV0 whole entry, looked up): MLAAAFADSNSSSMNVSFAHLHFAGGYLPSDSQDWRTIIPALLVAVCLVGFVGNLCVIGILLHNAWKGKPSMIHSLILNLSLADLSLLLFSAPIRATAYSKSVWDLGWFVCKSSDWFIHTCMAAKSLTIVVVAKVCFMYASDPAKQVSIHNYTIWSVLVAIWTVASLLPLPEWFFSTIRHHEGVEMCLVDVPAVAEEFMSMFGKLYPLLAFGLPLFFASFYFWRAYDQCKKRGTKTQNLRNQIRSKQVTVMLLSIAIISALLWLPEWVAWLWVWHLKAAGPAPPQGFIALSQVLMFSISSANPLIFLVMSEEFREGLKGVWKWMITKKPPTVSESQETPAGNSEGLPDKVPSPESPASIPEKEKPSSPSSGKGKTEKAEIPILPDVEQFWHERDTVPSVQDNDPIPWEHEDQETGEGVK
# TEAD-YAP block: TEAD-YAP interaction inhibition; HEK-TIYL cells, TEAD-Gal4/YAP UAS-luciferase luminescence; AID 1259422; inhibition, % at 9.12 µM; actives 1.4% (n = 640,000); in the data active = inhibition above about 32%;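 also: 0% = median of test compound wells and 100% = reference inhibitor wells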
# FBW7 activator: activators of human E3 ligase FBW7. actives 0.13% (n = 650,000). normalized activity (activation), % at 26.1 µM. AlphaScreen FBW7–phospho-cyclin E peptide binding, activator screen; in the data active = normalized activity above about 1.9%;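 also: purified mutant Fbw7 with reduced substrate affinity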
# GPR151 confirm: confirmation of human GPR151 activators | shares compounds with GPR151 ag | GPR151 PathHunter beta-arrestin cells, luminescence, 90 min; % of EA-reagent control over plate median | activation, % at 11.2 µM | 6,700 tested, under 10 active | AID 1508609;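 active = mean percent activation across replicates above the confirmation screen cutoff of 4.91%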
# GPR119 counter: activates human GPR119 in a GPR151 counter-screen | activation, % at 11.2 µM | GPR119 PathHunter beta-arrestin cells, luminescence, 90 min; 0 = compound-well median, 100 = enzyme-acceptor control | actives 0.3% (n = 6,700) | shares compounds with GPR151 ag;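 active = mean percent activation in the counterscreen above 29.09%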;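 also: counterscreen on off-target GPR119 to flag nonselective hits from the GPR151 activator screen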
# The depositor's hits bear a star; . = not tested or not shown.
SMILES,MITF inh,GPR151 ag,TEAD-YAP block,FBW7 activator,GPR151 confirm,GPR119 counter
Cc1cc(C)cc(OCC(=O)Nc2ccccn2)c1,9.8,-0.7,-42.3,-0.1,.,.
O=C(OCCNC1=C(n2nnc3ccccc32)C(=O)c2ccccc2C1=O)c1ccccc1,7.2,-0.2,-6.4,-1.1,.,.
O=C(Nc1cccc(-c2ccc(F)cc2)c1)C1CCCN(C(=O)c2cscn2)C1 (configuration not stated),8.6,16.7*,7.0,0.0,0.5,-1.2
Cc1cccc(C2N(Cc3ccccc3)CCCN2Cc2ccccc2)n1,3.8,5.4*,-6.4,-0.2,0.5,-3.5
CCOC(=O)CSc1nc2cc(C(=O)NC3CCCCC3)ccc2c(=O)n1CCc1ccccc1,17.3,5.1*,13.3,0.3,-0.5,-1.4
COC(=O)c1ccc(Nc2nc3ccccc3n3c(C)nnc23)cc1,-3.2,1.9,4.1,-0.1,.,.
N#Cc1cccc(NC(=O)Cc2c(C(=O)O)[nH]c3ccc(Cl)cc23)c1,16.2,0.3,7.6,0.3,.,.
CC(C)CCN1C(=O)c2ccc(C(=O)Nc3ccc([N+](=O)[O-])cc3O)cc2C1=O,-4.2,-0.2,-3.8,0.3,.,.
CC(C)CC(C(=O)N1CCCCCC1)N1Cc2ccccc2C1=O (configuration not stated),-0.2,-0.1,4.0,0.0,.,.
Cc1sc(NC(=O)/C=C\C(=O)O)nc1-c1ccccc1,2.8,6.9*,1.6,0.2,1.2,20.1
C=CCN1C(=O)C(C)S/C1=N/S(=O)(=O)c1ccc(Cl)cc1 (configuration not stated),5.0,-0.6,3.2,0.1,.,.
CCc1ccc(OCC(=O)N(Cc2cccc(Cl)c2)C2CCS(=O)(=O)C2)cc1 (configuration not stated),8.3,0.0,1.3,0.5,.,.
CSc1cccc(NC(=S)N(Cc2ccccc2)Cc2cccs2)c1,4.8,6.5*,-4.8,0.5,0.1,9.0
COc1ccc(NC(=O)C2(c3cccs3)CCCC2)cc1,-7.3,0.8,-3.5,-0.2,.,.
CC(=O)N1CCN(C(=S)c2ccc(-c3ccccc3Cl)o2)CC1,0.4,0.3,-17.3,-0.2,.,.
CCCCOC(=O)COc1ccc2c(CCC)cc(=O)oc2c1,-8.1,0.5,8.3,0.1,.,.
COc1cccc(N2C(=O)CC(SC(N)=Nc3ccccc3)C2=O)c1 (configuration not stated),-3.5,10.0*,-2.5,0.0,0.1,-3.0
Cc1cccc(-n2cc(-c3ccccc3)c3c(NCCc4ccccc4)ncnc32)c1,1.7,6.0*,-5.4,0.2,-0.2,9.2
Cc1cccc(C(=O)Nc2ccc3nc(N4CCCCC4)cc(C)c3c2)c1,-7.8,5.8*,-7.3,-0.1,0.1,8.2
CCOC(=O)c1c(NC(=O)c2ccnn2C(C)C)sc2ccccc12,17.4,-1.2,6.3,0.9,.,.
COc1ccc(N2CCN(C(=O)COc3ccc(Br)cc3)CC2)cc1,18.3,0.1,-5.2,-0.1,.,.
CC(=O)Nc1ccc(Nc2nc(NC3CCN(Cc4ccccc4)CC3)nc3c2ncn3C(C)C)cc1,0.6,-1.0,7.8,-0.1,.,.
CCC(C(=O)Nc1ccc(S(=O)(=O)N2CCC(C)CC2)cc1)c1ccccc1 (configuration not stated),-17.2,5.0*,-2.2,0.2,0.7,3.7
O=[N+]([O-])c1ccc(CSC2=NCCN2S(=O)(=O)c2ccc([N+](=O)[O-])cc2)cc1,3.5,1.7,3.9,-0.1,.,.
Cc1nnc2ccc(SCC(=O)NCc3csc(-c4cccs4)n3)nn12,-10.9,5.6*,-26.5,-0.6,0.7,16.3
SMILES,MITF inh,GPR151 ag,TEAD-YAP block,FBW7 activator,GPR151 confirm,GPR119 counter
COc1ccc(CN2CCCC(C(=O)N3CCCC3)C2)cc1 (configuration not stated),44.9,-1.9,-1.1,0.0,.,.
CCC(C)NC(=O)c1ccccc1NC(=O)CN(c1cccc([N+](=O)[O-])c1)S(C)(=O)=O (configuration not stated),-2.2,3.4,11.4,0.0,.,.
COc1cc(Nc2nc(NCCCN3CCCC3=O)c3ncn(CCN4CCCC4=O)c3n2)cc(OC)c1OC,3.9,6.5*,-0.4,-0.2,0.0,-7.5
COc1cc(NC(=O)CSc2nnnn2-c2ccc(OC)c(OC)c2)cc(OC)c1,0.6,5.0*,3.3,-0.1,0.0,0.8
CCCOc1ccccc1CNC(C)(C)C,-22.3,9.3*,-12.6,0.3,0.5,3.0
O=C1NC(=O)C(Cc2ccccc2F)(C2CCN(Cc3nccs3)CC2)N1 (configuration not stated),-1.5,4.2,3.9,-0.1,.,.
